Laboratory results: PubChem BioAssay (NCI)
This is part of a sample that, as a whole, favours compounds with a hit. Of some 79,000 tested, about 15% had one in any assay. Activity calls are given as the source filed them. Cut-off read from the data, not from the text of the source: active = growth inhibition above about 70%; inactive = the rest.

Legend:
[1] = NCI Yeast Anticancer Drug Screen. Data for the rad52 strain (AID 147);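 note: 0% = growth of vehicle-treated control cultures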; conditions: S. cerevisiae rad52 mutant growth inhibition, hits give high values
Outline: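 Here a repair-compromised yeast strain receives each compound; its growth is then quantified and normalised to vehicle-only controls.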

[2] = NCI Yeast Anticancer Drug Screen. Data for the wt1 strain (AID 149);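 note: 0% = growth of vehicle-treated wt1 cultures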; conditions: S. cerevisiae wt1 strain (SPY 50644) growth inhibition, hits give high values
Outline: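 Yeast wt1 strain exposed to compounds; growth inhibition measured relative to vehicle-treated controls.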

[3] = NCI Yeast Anticancer Drug Screen. Data for the rad50EPP+ strain (AID 151);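 note: 0% = growth of vehicle-treated control cultures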; conditions: S. cerevisiae rad50 mutant strain, hits give high values
Outline: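 Read-out is yeast growth inhibition relative to vehicle; cells used were the rad50EPP+ strain.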

[4] = NCI Yeast Anticancer Drug Screen. Data for the mgt1 strain (AID 153); conditions: S. cerevisiae mgt1 mutant growth inhibition, hits give high values
Outline: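 Measured: inhibition of mgt1 yeast growth by compound, normalized to vehicle-treated cultures.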

[5] = NCI Yeast Anticancer Drug Screen. Data for the rad50 strain (AID 155);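 note: 0% = growth of vehicle-only cultures of the same strain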; conditions: S. cerevisiae rad50 strain growth inhibition, hits give high values
Outline: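 Yeast carrying a defined DNA repair defect were exposed to test compounds, and growth was compared with vehicle-treated controls to give percent inhibition.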

[6] = NCI Yeast Anticancer Drug Screen. Data for the mec2-1 strain (AID 157); conditions: S. cerevisiae mec2-1 strain, hits give high values
Outline: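 Using mec2-1 yeast: add compound, measure growth, express inhibition versus vehicle-treated cultures.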

[7] = NCI Yeast Anticancer Drug Screen. Data for the rad14 strain (AID 159);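 note: 0% = growth of vehicle-treated control cultures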; conditions: S. cerevisiae rad14 strain growth inhibition, hits give high values
Outline: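 Yeast cells carrying a defined DNA-repair defect were exposed to compounds, and growth inhibition was calculated relative to vehicle-treated control cultures.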

[8] = NCI Yeast Anticancer Drug Screen. Data for the sgs1 mgt1 strain (AID 161);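 note: 0% = growth of cultures given vehicle only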; conditions: S. cerevisiae sgs1 mgt1 strain, hits give high values
Outline: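 Compounds are added to genetically altered yeast, and growth is compared with cultures given vehicle alone to give percent inhibition.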

[9] = NCI Yeast Anticancer Drug Screen. Data for the CLN2oe strain (AID 163);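 note: 0% = growth of vehicle-only control cultures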; conditions: S. cerevisiae CLN2oe strain, hits give high values
Outline: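 Whole-cell yeast growth assay. A strain engineered for altered cell-cycle control received compound, and inhibition relative to vehicle-treated cultures was recorded.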

[10] = NCI Yeast Anticancer Drug Screen. Data for the cln2 rad14 strain (AID 165);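 note: 0% = growth equal to vehicle treated cultures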; conditions: S. cerevisiae cln2 rad14 strain, hits give high values
Outline: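 Yeast strain cln2 rad14, bearing defects in cell cycle control and DNA repair, serves as the test system; values reflect growth inhibition compared with vehicle.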

[11] = NCI Yeast Anticancer Drug Screen. Data for the bub3 strain (AID 167); conditions: S. cerevisiae bub3 mutant strain, hits give high values
Outline: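 Compounds were applied to a genetically altered yeast strain carrying a cell-cycle control defect. Growth inhibition was scored against vehicle-treated controls.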

[12] = NCI Yeast Anticancer Drug Screen. Data for the wt2 strain (AID 169);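 note: 0% = growth of vehicle-treated yeast cultures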; conditions: S. cerevisiae wt2 strain growth inhibition, hits give high values
Outline: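 Treated yeast vs. vehicle-treated yeast: growth inhibition determined.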

[13] = NCI Yeast Anticancer Drug Screen. Data for the mlh1 strain (AID 171);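 note: 0% = growth of vehicle-treated control cultures of the same strain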; conditions: S. cerevisiae mlh1 strain growth inhibition, hits give high values
Outline: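 A yeast strain with a defined genetic lesion serves as the test organism. Cultures receive compound or vehicle, and growth is measured.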

[14] = NCI Yeast Anticancer Drug Screen. Data for the sgs1 strain (AID 173);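 note: 0% = growth of vehicle-only control cultures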; conditions: S. cerevisiae sgs1 mutant, hits give high values
Outline: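 A genetically defined yeast mutant is incubated with the test compound, and its growth is compared to that of the same strain given vehicle.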

[15] = NCI Yeast Anticancer Drug Screen. Data for the mlh1 rad18 strain (AID 175); conditions: S. cerevisiae mlh1 rad18 strain growth inhibition, hits give high values
Outline: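 Steps: expose repair-defective yeast to compound; measure growth; express inhibition against vehicle-treated controls.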

[16] = NCI Yeast Anticancer Drug Screen. Data for the rad18 strain (AID 177); conditions: S. cerevisiae rad18 mutant growth inhibition, hits give high values
Outline: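 Measured value is growth inhibition of a yeast strain bearing a DNA repair alteration, referenced to vehicle-treated cells.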

[17] = at 5.0 µM (retest, dose inferred, filed as 0.5)
[18] = at 50.0 µM (retest, dose inferred, filed as 5.0)

Measured: growth inhibition

CCCc1cc(C(=O)OCC)cc(CCC)c1O
active: [1]; at 100.0 µM 97% | [2]; at 100.0 µM 93% | [4]; at 100.0 µM 97% | [5]; at 50.0 µM 93.1% | [5]; at 100.0 µM 98% | [6]; at 50.0 µM 96.1% | [6]; at 100.0 µM 95% | [7]; at 100.0 µM 96% | [8]; at 50.0 µM 79.3% | [9]; at 100.0 µM 96% | [10]; at 50.0 µM 93.8% | [11]; [18] 77% | [11]; at 50.0 µM 96.7% | [11]; at 100.0 µM 97% | [12]; at 100.0 µM 94% | [13]; at 100.0 µM 98% | [14]; at 100.0 µM 95% | [15]; at 50.0 µM 93.5% | [16]; at 100.0 µM 98%
inactive: [1]; at 1.2 µM -2% | [1]; at 3.7 µM -8% | [1]; at 11.0 µM -9% | [1]; at 33.0 µM -11% | [2]; at 1.2 µM -1% | [2]; at 3.7 µM -5% | [2]; at 11.0 µM -9% | [2]; at 33.0 µM -13% | [3]; at 1.2 µM -2% | [3]; at 3.7 µM 3% | [3]; at 11.0 µM 14% | [3]; at 33.0 µM 21% | [3]; at 100.0 µM 25% | [4]; at 1.2 µM -3% | [4]; at 3.7 µM -4% | [4]; at 11.0 µM -9% | [4]; at 33.0 µM -12% | [5]; at 1.2 µM -8% | [5]; at 3.7 µM -49% | [5]; [17] 5% | [5]; at 11.0 µM 16% | [5]; at 33.0 µM 0% | [5]; [18] 3% | [6]; at 1.2 µM -4% | [6]; at 3.7 µM -5% | [6]; [17] -47% | [6]; at 11.0 µM -13% | [6]; at 33.0 µM -12% | [6]; [18] 8% | [7]; at 1.2 µM -1% | [7]; at 3.7 µM -2% | [7]; at 11.0 µM -11% | [7]; at 33.0 µM -8% | [8]; [17] 1% | [8]; [18] 27% | [9]; at 1.2 µM -1% | [9]; at 3.7 µM -6% | [9]; at 11.0 µM -9% | [9]; at 33.0 µM -30% | [10]; [17] 2% | [10]; [18] -29% | [11]; at 1.2 µM 0% | [11]; at 3.7 µM 10% | [11]; [17] 31% | [11]; at 11.0 µM 39% | [11]; at 33.0 µM 63% | [12]; at 1.2 µM -1% | [12]; at 3.7 µM 4% | [12]; at 11.0 µM -7% | [12]; at 33.0 µM -3% | [13]; at 1.2 µM -4% | [13]; at 3.7 µM -4% | [13]; at 11.0 µM -8% | [13]; at 33.0 µM -8% | [14]; at 1.2 µM -2% | [14]; at 3.7 µM -2% | [14]; at 11.0 µM -3% | [14]; at 33.0 µM 18% | [15]; [17] 2% | [15]; [18] 7% | [16]; at 1.2 µM -6% | [16]; at 3.7 µM 0% | [16]; at 11.0 µM -5% | [16]; at 33.0 µM -1%
